Measured values taken from the supplement of paper PMC12494721.
Where a name gives a salt, the structure may show the parent alone.

Each compound was assayed on Escherichia coli IAI1 (assay: fold change of Cadaverine concentration vs plate DMSO controls (fold change (ratio)); higher = more amine produced, active = hit call of the paper (significant change in both replicates, either direction)). Details: incubation time: 27 h, anaerobic, 37 °C;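 for the amine columns active = adjusted P below 0.05 in both replicates with a change the same way and a mean fold change under 0.8 or over 1.25; inactive = the rest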.
Procedure, shortened: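 Amine values are fold changes relative to DMSO-only wells on the same plate. They derive from 27 h, 37 °C anaerobic mGAM cultures of four gut bacterial strains in 80 µL wells, dosed at 20 µM final, or 50 µM final for sweeteners. Extraction of the whole culture, LC–triple-quadrupole MS in dynamic MRM mode, external calibration curves and within-batch drift correction were used, with 2 biological replicates averaged.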

| SMILES | fold change of Cadaverine concentration |
| --- | --- |
| COc1ccc(CC(C)NCC(O)c2ccc(O)c(NC=O)c2)cc1 (centres undefined) [Formoterol fumarate] (20 µM) | 0.91 (inactive) |
| CCN(CC)CCc1nc(-c2ccccc2)no1 [Oxolamine citrate salt] (20 µM) | 1.02 (inactive) |
| O=C(O)c1cc(-c2ccc(F)cc2F)ccc1O [Diflunisal] (20 µM) | 1.02 (inactive) |
| NC(=O)NC1NC(=O)NC1=O (centres undefined) [Allantoin] (20 µM) | 0.983 (inactive) |
| CN1CCCN=C1/C=C/c1cccs1 [Pyrantel tartrate] (20 µM) | 1.03 (inactive) |
| CCN1CCN(c2cc3c(cc2F)c(=O)c(C(=O)O)cn3C2CC2)CC1 [Enrofloxacin] (20 µM) | 0.204 (active) |
| CCCNC(C)C(=O)Nc1c(C)csc1C(=O)OC (centres undefined) [Articaine hydrochloride] (20 µM) | 0.966 (inactive) |
| CCN(CC)CC(=O)Nc1c(C)cccc1C [Lidocaine hydrochloride] (20 µM) | 0.975 (inactive) |
| CCn1cc(C(=O)O)c(=O)c2cc(F)c(N3CCNC(C)C3)c(F)c21 (centres undefined) [Lomefloxacin hydrochloride] (20 µM) | 0.166 (active) |
| C[C@]12CCC(=O)C=C1CC[C@@H]1[C@@H]2C(=O)C[C@@]2(C)[C@H]1CC[C@]2(O)C(=O)CO [Cortisone] (20 µM) | 0.994 (inactive) |
| CCN(CC)CCNC(=O)c1cc(Cl)c(N)cc1OC [Metoclopramide monohydrochloride] (20 µM) | 0.826 (inactive) |
| C[C@@H](CN1CC(=O)NC(=O)C1)N1CC(=O)NC(=O)C1 [Dexrazoxane hydrochloride] (20 µM) | 0.988 (inactive) |
| CCOc1ccc(NC(C)=O)cc1 [Phenacetin] (20 µM) | 0.997 (inactive) |
| CC(C)C(=O)Nc1ccc([N+](=O)[O-])c(C(F)(F)F)c1 [Flutamide] (20 µM) | 0.982 (inactive) |
| Cc1ccc2c([nH]c(=O)c3c(=O)cc(C(=O)OCCC(C)C)oc32)c1C [Repirinast] (20 µM) | 1.03 (inactive) |
| CCCCc1oc2ccccc2c1C(=O)c1cc(I)c(OCCN(CC)CC)c(I)c1 [Amiodarone hydrochloride] (20 µM) | 1.04 (inactive) |
| NCc1ccc(S(N)(=O)=O)cc1 [Mafenide hydrochloride] (20 µM) | 1.04 (inactive) |
| CC[C@@H](CO)NCCN[C@@H](CC)CO [Ethambutol dihydrochloride] (20 µM) | 0.954 (inactive) |
| Nc1c2ccccc2nc2ccccc12 [Aminacrine] (20 µM) | 1.29 (active) |
| CC(C(=O)O)c1cccc(C(=O)c2ccccc2)c1 (centres undefined) [Ketoprofen] (20 µM) | 1.02 (inactive) |

| SMILES | fold change of Cadaverine concentration |
| --- | --- |
| CCOC(=O)[C@H](CCc1ccccc1)N[C@H]1CS[C@H](c2cccs2)CN(CC(=O)O)C1=O [Temocapril hydrochloride] (20 µM) | 1.04 (inactive) |
| CC(COc1ccccc1)N(CCCl)Cc1ccccc1 (centres undefined) [Phenoxybenzamine hydrochloride] (20 µM) | 0.963 (inactive) |
| CC1(C)OC(=O)NC1=O [Dimethadione] (20 µM) | 1.01 (inactive) |
| c1cnc(N2CCN(Cc3ccc4c(c3)OCO4)CC2)nc1 [Piribedil] (20 µM) | 0.962 (inactive) |
| O=c1[nH]c(=O)n(C2CCCO2)cc1F (centres undefined) [Tegafur] (20 µM) | 0.967 (inactive) |
| Nc1ccc(S(=O)(=O)Nc2ncccn2)cc1 [Sulfadiazine] (20 µM) | 1.03 (inactive) |
| Cc1onc(-c2c(Cl)cccc2Cl)c1C(=O)N[C@@H]1C(=O)N2[C@@H]1SC(C)(C)[C@@H]2C(=O)O [Dicloxacillin sodium salt hydrate] (20 µM) | 1.03 (inactive) |
| CN(C)CCC=C1c2ccccc2C=Cc2ccccc21 [Cyclobenzaprine hydrochloride] (20 µM) | 1.01 (inactive) |
| C#C[C@]1(O)CC[C@H]2[C@@H]3CCc4cc(O)ccc4[C@H]3CC[C@@]21C [Ethinylestradiol] (20 µM) | 1.01 (inactive) |
| CN1CC(O)c2cc(N=NC(N)=O)c(O)cc21 (centres undefined) [Carbazochrome] (20 µM) | 0.914 (inactive) |
| C[C@@H](O[C@H]1OCCN(Cc2n[nH]c(=O)[nH]2)[C@H]1c1ccc(F)cc1)c1cc(C(F)(F)F)cc(C(F)(F)F)c1 [Aprepitant] (20 µM) | 1.02 (inactive) |
| CCOC(=O)c1c(N)sc2c1CCN(Cc1ccccc1)C2 [Tinoridine hydrochloride] (20 µM) | 0.954 (inactive) |
| C/C(=C1\CCOC(=O)S1)N(C=O)Cc1cnc(C)nc1N [Cycotiamine] (20 µM) | 1.01 (inactive) |
| CCN1CCN(C(=O)N[C@@H](C(=O)N[C@@H]2C(=O)N3[C@@H]2SC(C)(C)[C@@H]3C(=O)O)c2ccccc2)C(=O)C1=O [Piperacillin sodium salt] (20 µM) | 1.84 (active) |
| CN1CCN2c3ccccc3Cc3ccccc3C2C1 (centres undefined) [Mianserine hydrochloride] (20 µM) | 0.999 (inactive) |
| O=C(Oc1cccc2cccnc12)c1ccccc1 [Benzoxiquine] (20 µM) | 0.995 (inactive) |
| Cc1cc(=O)n(-c2ccccc2)n1C [Antipyrine] (20 µM) | 1.01 (inactive) |
| O=C1c2cccc(O)c2C(=O)c2c(O)cccc21 [Danthron] (20 µM) | 1 (inactive) |
| Cc1c(Nc2ncccc2C(=O)O)cccc1C(F)(F)F [Flunixin meglumine] (20 µM) | 1.01 (inactive) |
